# Test results: PubChem BioAssay (EPA / NIEHS)
# Records with an inconclusive call do not appear. Activity calls are given as the source filed them. The calls were made as follows: active = hit-call score of the fitted dose curve at least 0.9, where 1 is the maximum; inconclusive = response in the unintended direction; inactive = score below 0.9.
# Read-out: ABC Transporter (ABCB11), ABCB11 (gene 8647)
# Assay: CLD_ABCB11_48hr: CellzDirect (CLD) Gene Expression Assay for ABC Transporter (ABCB11) at 48 hours (AID 2283697)
# Procedure: CLD_48hr is a cell-based, multiplexed-readout assay that uses hepatocyte, a human liver primary cell, with measurements taken at 48 hours after chemical dosing in a 96-well plate.CLD_ABCB11_48hr is one of 16 assay component(s) measured or calculated from the CLD_48hr assay. It is designed to make measurements of mRNA induction, a form of inducible reporter, as detected with chemiluminescence signals by Quantitative Nuclease Protection Assay (qNPA) technology.Data from the assay component CLD_ABCB11_48hr was analyzed at the endpoint, CLD_ABCB11_48hr, in the positive analysis fitting direction relative to DMSO as the negative control and baseline of activity. Using a type of inducible reporter, gain-of-signal activity can be used to understand changes in the reporter gene as they relate to the gene ABCB11. Furthermore, this assay endpoint can be referred to as a primary readout. To generalize the intended target to other relatable targets, this assay endpoint is annotated to the transporter intended target family, where subfamily is ABC transporter.
# Human hepatocyte cultures were treated daily for two consecutive days with fresh dosing solutions containing appropriate concentrations of the 320 ToxCast chemicals (chemical identities were blinded to CellzDirect and other ToxCast collaborators), vehicle control (0.2% DMSO), and positive control inducers as summarized in Table 1. Due to the large number of treatment groups and chemicals examined, the ToxCast chemicals were divided into two groups (spanning two independent cultures of hepatocytes from separate donor preparations (Hu778: ToxCast plates 1 and 2; Hu776: ToxCast plates 3 and 4). Each preparation of human hepatocyte cultures was treated with respective vehicle control, medium only control, set of six positive controls/reference chemicals for the five hepatic receptor pathways, and a subset of eight of the ToxCast chemicals (indoxacarb, pyrithiobac-sodium, norflurazon, cyhalofop-butyl, methomyl, thiram, acetochlor, and propiconazole). These replicate data, coupled with internal replicates designed within the blinded ToxCast chemical library, provided additional data to evaluate interindividual differences between hepatocyte preparations and their potential impact on chemical profiles.Cell morphology and integrity were evaluated using phase-contrast microscopy as an indicator of hepatocyte cell health (Tyson & Green, 1987). Cultures for each treatment group (i.e., media, vehicle [0.2% DMSO], positive control inducers [multiple concentrations], and the ToxCast chemicals [multiple concentrations]) were observed and cell morphology was assessed relative to vehicle control cultures at each harvest time point (0, 6, 24, or 48 h). […] Images were evaluated at the conclusion of the study to assess changes in cell integrity and account for the effects of chemical exposure on uncharacteristic changes in concentration-dependent gene expression profiles. The results from these determinations of apparent cytotoxicity were annotated (yes/no) alongside the corresponding qNPA data for reference.At the conclusion of each treatment period, hepatocyte cultures (96-well) were washed with 1 volume of HBSS, lysed by addition of 25 ul ArrayPlate lysis buffer (HTG, Tucson, AZ), and 70 ul/well of Denaturation Oil, denatured by incubation at 95C for 10 min, and frozen at approximately -70C until analysis by nuclease protection assay (qNPA) (Roberts et al., 2007). For qNPA analysis, cell lysates were thawed at 50C for approximately 30 min, qNPA probes were added, and samples were incubated at 95C for 10 min to begin the detection process by denaturing the target RNA, dissociating the duplexes and secondary structure hybridization. At the conclusion of the hybridization period, S1 nuclease reagent was added to each sample to digest all nonprotected nucleotides at 50C for 60-90 min. […]
Structure (SMILES),outcome,AC50
CCOC(=O)CC(SP(=O)(OC)OC)C(=O)OCC (configuration not stated),inactive,–
O=c1ccc(=O)[nH][nH]1,inactive,–
CCCSP(=O)(OCC)Oc1ccc(Br)cc1Cl (configuration not stated),inactive,–
CCOP(=O)(OCC)Oc1cc(C)nc(C(C)C)n1,inactive,–
CC[C@H](C)[C@H]1O[C@]2(C=C[C@@H]1C)C[C@@H]1C[C@@H](C/C=C(\C)[C@@H](O[C@H]3C[C@H](OC)[C@@H](O[C@H]4C[C@H](OC)[C@@H](NC)[C@H](C)O4)[C@H](C)O3)[C@@H](C)/C=C/C=C3\CO[C@@H]4[C@H](O)C(C)=C[C@@H](C(=O)O1)[C@]34O)O2,inactive,–
COP(=O)(NC(C)=O)SC (configuration not stated),inactive,–
CCOP(=S)(OCC)Oc1ccc2c(C)c(Cl)c(=O)oc2c1,inactive,–
CN(C)C(=O)Nc1cccc(C(F)(F)F)c1,inactive,–
COc1cc(OC)nc(Sc2cccc(Cl)c2C(=O)O)n1,inactive,–
C=C(C)[C@H]1Cc2c(ccc3c2O[C@@H]2COc4cc(OC)c(OC)cc4[C@@H]2C3=O)O1,–,3.73 µM (active)
CCC(=NOC/C=C/Cl)C1=C(O)CC(C2CCOCC2)CC1=O (configuration not stated),inactive,–
CCCCOC(=O)c1ccccc1C(=O)O,inactive,–
CCOP(=S)(Oc1cnc(C(C)(C)C)nc1)OC(C)C (configuration not stated),inactive,–
COP(=O)(OC)C(O)C(Cl)(Cl)Cl (configuration not stated),inactive,–
CN(C)NC(=O)CCC(=O)O,inactive,–
CC(COc1ccc(Oc2ccccc2)cc1)Oc1ccccn1 (configuration not stated),inactive,–
CC(C)=CC1C(C(=O)OCN2C(=O)C3=C(CCCC3)C2=O)C1(C)C (configuration not stated),inactive,–
CC1=NNC(=O)N(/N=C/c2cccnc2)C1,inactive,–
CCCOc1nn(C(=O)NS(=O)(=O)c2ccccc2C(=O)OC)c(=O)n1C,inactive,–
COc1cccc(C(=O)NN(C(=O)c2cc(C)cc(C)c2)C(C)(C)C)c1C,inactive,–
CCCCOC(=O)[C@@H](C)Oc1ccc(Oc2ccc(C#N)cc2F)cc1,inactive,–
C[N+]1(C)CCCCC1,inactive,–
N#CSCSC#N,inactive,–
CCOP(=O)(SC(C)CC)N1CCSC1=O (configuration not stated),inactive,–
COP(=O)(OC)SCn1c(=O)oc2cc(Cl)cnc21,inactive,–
CCCCSP(=O)(SCCCC)SCCCC,inactive,–
CN(C)[C@@H]1C(=O)C(C(N)=O)=C(O)[C@@]2(O)C(=O)C3=C(O)c4c(O)cccc4[C@@](C)(O)[C@H]3[C@H](O)[C@@H]12,inactive,–
